Measurements from the supplement of paper PMC11732987, “Enantioselective OTUD7B fragment discovery through chemoproteomics screening and high-throughput optimisation” (Communications Chemistry, 2025).

How the values were obtained:
Assay in all cases: log2 ratio of Biotin-Ahx-Ub-VS probe labelling (fragment/DMSO); higher = less target engagement (more negative = stronger competition), active = hit call of the paper (q ≤ 0.05, log2 ratio ≤ -1)
Conditions in all cases: compound concentration: 200 uM; treatment time: 3 h
USP42 = target: T1, USP42 (UniProt Q9H9J4)
T1 sequence (whole entry): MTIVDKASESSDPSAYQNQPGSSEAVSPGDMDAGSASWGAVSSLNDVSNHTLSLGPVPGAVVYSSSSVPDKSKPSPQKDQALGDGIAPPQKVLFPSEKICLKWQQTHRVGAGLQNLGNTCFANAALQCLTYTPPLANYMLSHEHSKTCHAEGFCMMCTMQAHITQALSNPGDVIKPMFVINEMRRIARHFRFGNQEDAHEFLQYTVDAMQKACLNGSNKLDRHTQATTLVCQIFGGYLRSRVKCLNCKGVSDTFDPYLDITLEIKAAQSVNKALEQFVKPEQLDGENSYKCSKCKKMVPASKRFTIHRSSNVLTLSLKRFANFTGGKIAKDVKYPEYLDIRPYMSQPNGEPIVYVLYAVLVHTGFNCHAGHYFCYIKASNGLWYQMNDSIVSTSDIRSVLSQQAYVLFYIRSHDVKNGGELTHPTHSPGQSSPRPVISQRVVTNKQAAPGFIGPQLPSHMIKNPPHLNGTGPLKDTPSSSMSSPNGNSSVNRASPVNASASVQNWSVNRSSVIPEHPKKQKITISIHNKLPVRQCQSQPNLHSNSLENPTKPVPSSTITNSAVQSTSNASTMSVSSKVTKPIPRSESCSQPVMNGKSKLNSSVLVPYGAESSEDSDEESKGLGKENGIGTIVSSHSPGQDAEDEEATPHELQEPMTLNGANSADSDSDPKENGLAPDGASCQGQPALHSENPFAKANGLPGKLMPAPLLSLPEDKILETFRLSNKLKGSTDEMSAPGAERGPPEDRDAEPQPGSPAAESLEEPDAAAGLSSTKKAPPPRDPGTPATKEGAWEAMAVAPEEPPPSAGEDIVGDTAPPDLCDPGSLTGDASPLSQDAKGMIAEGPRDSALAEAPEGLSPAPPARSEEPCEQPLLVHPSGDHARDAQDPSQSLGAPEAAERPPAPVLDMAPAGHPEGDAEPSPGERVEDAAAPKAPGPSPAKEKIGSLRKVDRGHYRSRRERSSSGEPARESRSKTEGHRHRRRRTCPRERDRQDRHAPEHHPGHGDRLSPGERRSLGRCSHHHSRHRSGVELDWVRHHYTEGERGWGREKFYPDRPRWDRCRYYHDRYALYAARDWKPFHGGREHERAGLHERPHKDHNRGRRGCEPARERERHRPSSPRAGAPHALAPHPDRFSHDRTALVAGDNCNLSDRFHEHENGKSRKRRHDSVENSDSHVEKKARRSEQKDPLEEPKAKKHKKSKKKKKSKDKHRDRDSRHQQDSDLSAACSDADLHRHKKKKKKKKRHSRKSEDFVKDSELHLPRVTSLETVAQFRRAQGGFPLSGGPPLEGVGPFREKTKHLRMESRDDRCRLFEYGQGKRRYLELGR
In short: (§1)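 Labelled DUBs were enriched with NeutrAvidin, digested with LysC and trypsin, and run by diaPASEF LC-MS/MS. The labelling used Biotin-Ahx-Ub-VS at 0.5 µM final for 1 h on HEK293T lysate (495 µg per sample) previously treated in triplicate with fragment at 200 µM or vehicle for 3 h. Values are average log2 fragment/vehicle ratios by unpaired t-test on global-median-normalised Spectronaut quantities of proteins with ≥2 unique peptides.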

USP46 = USP46 (UniProt P62068)
Chain of USP46 (P62068 whole entry): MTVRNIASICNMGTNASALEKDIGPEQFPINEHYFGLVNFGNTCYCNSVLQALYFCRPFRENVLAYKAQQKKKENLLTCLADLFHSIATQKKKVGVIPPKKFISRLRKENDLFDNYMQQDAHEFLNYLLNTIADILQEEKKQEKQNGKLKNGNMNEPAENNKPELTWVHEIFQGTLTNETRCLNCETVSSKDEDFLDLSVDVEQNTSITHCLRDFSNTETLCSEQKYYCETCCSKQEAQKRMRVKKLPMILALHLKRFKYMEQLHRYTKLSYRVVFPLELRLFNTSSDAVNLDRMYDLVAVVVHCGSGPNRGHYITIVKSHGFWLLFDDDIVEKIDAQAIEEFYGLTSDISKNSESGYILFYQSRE
In short: as §1

USP47 = target: T2, USP47 (UniProt Q96K76)
T2 sequence (whole entry): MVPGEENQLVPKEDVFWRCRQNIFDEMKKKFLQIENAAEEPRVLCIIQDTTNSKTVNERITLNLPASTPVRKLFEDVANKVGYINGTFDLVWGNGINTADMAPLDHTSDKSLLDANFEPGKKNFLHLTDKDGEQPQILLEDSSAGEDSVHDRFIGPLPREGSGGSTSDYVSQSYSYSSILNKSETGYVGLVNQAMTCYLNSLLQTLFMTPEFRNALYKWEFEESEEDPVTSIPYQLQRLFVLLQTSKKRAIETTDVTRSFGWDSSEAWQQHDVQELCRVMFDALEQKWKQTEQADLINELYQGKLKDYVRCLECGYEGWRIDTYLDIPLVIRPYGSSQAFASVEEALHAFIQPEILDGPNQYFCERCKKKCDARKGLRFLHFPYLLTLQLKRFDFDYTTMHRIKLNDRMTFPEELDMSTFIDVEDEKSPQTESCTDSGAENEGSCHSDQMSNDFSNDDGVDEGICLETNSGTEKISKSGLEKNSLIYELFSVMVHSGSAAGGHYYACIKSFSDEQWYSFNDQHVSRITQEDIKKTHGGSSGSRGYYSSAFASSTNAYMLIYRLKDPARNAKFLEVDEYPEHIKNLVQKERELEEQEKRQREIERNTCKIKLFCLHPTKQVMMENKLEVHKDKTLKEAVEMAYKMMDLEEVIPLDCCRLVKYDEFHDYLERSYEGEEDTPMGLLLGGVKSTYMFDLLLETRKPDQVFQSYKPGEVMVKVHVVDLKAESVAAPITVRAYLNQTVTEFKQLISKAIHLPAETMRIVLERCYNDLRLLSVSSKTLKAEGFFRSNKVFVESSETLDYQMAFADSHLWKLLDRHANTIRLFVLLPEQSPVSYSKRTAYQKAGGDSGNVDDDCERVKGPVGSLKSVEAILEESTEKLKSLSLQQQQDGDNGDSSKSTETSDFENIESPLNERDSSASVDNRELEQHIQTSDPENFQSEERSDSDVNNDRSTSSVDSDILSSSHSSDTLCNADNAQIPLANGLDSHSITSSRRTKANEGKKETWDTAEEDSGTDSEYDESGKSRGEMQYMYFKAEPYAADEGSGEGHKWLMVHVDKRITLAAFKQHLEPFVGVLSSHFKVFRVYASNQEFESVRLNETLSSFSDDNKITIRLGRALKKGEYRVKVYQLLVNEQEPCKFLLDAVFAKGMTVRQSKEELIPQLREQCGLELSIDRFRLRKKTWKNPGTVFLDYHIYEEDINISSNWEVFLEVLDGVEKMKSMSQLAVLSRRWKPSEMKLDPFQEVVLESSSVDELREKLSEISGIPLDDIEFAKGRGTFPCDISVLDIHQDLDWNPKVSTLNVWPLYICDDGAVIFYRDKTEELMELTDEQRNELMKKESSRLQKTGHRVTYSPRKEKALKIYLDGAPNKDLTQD
In short: as §1

USP48 = target: T3, USP48 (UniProt Q86UV5)
T3 sequence (whole entry): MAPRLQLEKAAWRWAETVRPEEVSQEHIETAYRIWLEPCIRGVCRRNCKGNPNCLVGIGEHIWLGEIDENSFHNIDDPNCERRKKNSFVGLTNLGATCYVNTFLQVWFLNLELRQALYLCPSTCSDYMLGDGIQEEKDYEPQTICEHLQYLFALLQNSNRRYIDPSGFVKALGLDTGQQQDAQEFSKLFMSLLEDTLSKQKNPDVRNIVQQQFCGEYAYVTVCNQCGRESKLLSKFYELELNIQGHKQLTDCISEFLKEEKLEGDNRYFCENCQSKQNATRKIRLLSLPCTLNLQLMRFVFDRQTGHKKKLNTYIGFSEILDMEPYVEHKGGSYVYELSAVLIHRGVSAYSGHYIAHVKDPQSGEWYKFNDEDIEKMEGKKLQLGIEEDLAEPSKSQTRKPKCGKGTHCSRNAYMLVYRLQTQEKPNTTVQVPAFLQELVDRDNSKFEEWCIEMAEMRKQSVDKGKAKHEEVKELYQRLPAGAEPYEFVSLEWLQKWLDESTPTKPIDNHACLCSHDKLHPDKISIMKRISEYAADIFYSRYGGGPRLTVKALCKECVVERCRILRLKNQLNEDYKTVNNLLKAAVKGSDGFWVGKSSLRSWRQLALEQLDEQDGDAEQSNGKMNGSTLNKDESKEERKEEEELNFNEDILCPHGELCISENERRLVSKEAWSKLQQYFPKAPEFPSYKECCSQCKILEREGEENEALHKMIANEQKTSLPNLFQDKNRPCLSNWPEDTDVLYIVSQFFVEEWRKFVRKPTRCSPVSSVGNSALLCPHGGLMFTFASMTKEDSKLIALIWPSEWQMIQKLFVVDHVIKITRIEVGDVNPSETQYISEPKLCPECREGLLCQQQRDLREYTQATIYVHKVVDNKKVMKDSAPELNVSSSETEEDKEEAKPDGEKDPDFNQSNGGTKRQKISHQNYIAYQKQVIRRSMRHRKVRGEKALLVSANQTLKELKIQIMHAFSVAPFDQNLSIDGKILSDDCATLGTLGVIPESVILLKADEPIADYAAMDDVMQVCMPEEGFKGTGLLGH
In short: as §1

USP5 = target: T4, USP5 (UniProt P45974)
T4 sequence (whole entry): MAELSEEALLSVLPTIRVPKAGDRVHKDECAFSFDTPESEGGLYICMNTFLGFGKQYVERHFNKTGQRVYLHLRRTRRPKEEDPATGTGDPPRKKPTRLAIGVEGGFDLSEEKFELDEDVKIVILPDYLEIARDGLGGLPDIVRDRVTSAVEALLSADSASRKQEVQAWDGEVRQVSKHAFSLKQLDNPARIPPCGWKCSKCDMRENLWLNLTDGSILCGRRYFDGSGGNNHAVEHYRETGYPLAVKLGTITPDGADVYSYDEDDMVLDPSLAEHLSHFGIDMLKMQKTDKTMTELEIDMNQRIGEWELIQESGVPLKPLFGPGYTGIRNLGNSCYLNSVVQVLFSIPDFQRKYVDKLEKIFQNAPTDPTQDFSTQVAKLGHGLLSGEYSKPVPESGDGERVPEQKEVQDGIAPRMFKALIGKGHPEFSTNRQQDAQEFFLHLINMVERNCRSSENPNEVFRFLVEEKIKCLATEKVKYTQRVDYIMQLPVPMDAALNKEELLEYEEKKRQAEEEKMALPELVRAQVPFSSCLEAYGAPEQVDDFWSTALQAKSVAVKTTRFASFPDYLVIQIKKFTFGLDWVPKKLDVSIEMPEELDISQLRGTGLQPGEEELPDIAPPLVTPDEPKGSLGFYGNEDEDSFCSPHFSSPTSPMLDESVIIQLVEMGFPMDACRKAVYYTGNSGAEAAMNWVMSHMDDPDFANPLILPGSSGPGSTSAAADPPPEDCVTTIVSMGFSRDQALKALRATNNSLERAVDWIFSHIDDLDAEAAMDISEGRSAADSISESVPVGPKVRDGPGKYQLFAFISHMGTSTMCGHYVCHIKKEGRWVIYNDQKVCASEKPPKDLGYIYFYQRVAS
In short: as §1

USP54 = USP54 (UniProt Q70EL1)
Chain of USP54 (Q70EL1 whole entry): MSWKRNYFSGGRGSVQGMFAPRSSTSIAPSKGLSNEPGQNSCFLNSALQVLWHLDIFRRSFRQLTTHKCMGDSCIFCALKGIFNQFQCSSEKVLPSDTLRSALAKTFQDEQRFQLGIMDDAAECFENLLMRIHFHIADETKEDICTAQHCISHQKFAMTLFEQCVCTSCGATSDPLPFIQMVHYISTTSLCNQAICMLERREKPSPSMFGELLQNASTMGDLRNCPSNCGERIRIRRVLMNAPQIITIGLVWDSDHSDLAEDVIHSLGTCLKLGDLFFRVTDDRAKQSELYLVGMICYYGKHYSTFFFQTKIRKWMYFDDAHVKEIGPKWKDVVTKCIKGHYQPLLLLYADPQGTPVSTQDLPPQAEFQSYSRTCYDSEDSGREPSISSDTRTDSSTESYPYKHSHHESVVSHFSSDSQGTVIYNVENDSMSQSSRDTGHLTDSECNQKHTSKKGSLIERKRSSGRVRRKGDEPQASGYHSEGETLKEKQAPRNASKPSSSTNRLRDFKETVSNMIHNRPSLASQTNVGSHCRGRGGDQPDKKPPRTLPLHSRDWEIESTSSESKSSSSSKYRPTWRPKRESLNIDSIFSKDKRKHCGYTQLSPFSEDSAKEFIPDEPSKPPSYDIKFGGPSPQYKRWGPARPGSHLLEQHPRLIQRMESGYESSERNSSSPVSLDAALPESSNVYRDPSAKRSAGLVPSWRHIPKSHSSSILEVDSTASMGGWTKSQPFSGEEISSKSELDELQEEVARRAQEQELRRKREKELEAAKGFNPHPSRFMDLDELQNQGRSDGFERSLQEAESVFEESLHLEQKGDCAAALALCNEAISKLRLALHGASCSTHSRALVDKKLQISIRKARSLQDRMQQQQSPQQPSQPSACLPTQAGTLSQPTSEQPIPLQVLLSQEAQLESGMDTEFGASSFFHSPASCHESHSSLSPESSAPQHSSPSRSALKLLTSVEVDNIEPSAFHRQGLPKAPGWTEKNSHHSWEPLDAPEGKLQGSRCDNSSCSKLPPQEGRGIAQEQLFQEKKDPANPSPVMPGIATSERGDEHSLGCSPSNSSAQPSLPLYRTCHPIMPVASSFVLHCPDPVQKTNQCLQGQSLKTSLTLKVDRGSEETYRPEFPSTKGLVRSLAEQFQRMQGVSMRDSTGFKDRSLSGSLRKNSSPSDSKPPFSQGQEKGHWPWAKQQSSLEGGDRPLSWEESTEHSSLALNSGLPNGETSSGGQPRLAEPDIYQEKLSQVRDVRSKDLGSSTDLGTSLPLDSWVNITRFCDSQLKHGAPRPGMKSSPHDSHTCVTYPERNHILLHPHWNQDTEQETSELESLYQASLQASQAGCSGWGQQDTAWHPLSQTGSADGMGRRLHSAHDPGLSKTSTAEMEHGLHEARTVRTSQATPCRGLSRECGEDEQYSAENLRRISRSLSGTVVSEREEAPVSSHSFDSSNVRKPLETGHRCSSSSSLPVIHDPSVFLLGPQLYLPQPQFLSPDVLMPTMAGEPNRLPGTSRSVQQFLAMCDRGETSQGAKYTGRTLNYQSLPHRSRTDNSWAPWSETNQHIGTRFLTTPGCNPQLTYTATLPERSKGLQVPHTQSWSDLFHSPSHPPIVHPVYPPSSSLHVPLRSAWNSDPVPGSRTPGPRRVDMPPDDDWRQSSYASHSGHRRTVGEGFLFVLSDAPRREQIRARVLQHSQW
In short: as §1

USP7 = USP7 (UniProt Q93009)
Chain of USP7 (Q93009 whole entry, looked up): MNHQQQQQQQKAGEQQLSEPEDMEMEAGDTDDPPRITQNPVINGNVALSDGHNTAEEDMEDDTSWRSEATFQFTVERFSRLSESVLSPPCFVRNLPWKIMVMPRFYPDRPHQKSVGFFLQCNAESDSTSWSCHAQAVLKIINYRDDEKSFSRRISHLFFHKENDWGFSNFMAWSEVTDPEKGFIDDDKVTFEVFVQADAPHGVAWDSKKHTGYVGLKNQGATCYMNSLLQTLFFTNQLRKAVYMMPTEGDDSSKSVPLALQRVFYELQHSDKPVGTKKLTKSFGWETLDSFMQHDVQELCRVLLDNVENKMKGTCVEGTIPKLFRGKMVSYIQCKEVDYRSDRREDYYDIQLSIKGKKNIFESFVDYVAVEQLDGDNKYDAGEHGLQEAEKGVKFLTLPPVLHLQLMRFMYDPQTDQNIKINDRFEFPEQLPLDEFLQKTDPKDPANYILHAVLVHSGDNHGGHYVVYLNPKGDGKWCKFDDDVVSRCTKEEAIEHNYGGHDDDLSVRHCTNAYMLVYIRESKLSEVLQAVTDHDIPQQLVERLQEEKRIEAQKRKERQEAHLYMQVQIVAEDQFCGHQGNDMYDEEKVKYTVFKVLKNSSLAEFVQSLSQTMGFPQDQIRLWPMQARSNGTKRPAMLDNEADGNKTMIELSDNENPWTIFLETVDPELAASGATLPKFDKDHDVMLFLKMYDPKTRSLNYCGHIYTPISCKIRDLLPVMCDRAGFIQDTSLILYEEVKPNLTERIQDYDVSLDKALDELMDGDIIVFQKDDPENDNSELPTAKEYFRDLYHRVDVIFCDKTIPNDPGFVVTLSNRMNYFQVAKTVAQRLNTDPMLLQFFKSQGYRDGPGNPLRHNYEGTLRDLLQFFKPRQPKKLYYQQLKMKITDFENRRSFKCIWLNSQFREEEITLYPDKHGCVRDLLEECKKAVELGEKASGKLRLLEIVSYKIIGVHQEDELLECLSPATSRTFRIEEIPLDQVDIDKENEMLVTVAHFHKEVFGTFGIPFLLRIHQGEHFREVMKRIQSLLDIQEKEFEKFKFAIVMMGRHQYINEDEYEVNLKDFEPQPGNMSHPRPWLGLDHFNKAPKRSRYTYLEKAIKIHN
In short: as §1

USP8 = target: T5, USP8 (UniProt P40818)
T5 sequence (whole entry): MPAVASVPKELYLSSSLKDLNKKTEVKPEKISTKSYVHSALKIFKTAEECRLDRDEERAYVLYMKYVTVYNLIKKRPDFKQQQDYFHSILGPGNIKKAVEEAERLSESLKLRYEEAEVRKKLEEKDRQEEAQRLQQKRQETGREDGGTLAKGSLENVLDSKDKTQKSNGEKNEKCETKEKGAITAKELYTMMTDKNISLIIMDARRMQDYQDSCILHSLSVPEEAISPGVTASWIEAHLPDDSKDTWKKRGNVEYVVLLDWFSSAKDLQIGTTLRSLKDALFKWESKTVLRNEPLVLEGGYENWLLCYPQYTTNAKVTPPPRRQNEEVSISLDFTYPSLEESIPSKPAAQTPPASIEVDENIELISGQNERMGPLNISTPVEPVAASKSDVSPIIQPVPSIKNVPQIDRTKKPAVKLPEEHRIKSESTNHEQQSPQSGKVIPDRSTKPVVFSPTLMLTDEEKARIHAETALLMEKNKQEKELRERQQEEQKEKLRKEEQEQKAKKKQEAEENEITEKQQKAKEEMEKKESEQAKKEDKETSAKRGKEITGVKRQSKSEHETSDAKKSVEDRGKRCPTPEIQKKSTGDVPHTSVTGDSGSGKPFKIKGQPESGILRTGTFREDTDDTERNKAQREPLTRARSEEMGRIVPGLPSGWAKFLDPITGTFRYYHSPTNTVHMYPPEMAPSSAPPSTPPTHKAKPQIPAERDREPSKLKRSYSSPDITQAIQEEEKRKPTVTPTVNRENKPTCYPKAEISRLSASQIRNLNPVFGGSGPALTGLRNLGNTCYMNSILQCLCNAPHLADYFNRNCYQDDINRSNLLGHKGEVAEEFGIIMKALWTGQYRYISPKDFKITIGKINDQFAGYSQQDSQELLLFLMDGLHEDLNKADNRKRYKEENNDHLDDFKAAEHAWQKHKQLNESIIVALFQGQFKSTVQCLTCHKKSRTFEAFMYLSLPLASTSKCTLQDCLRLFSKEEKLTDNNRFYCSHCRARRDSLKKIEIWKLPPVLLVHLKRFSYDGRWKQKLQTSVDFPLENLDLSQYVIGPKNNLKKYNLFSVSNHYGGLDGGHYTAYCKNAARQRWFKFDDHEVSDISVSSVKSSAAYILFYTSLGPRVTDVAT
In short: as §1

USP9X = USP9X (UniProt Q93008)
In short: as §1

UniProt O00487 = target: UniProt O00487
Chain of UniProt O00487 (O00487 whole entry): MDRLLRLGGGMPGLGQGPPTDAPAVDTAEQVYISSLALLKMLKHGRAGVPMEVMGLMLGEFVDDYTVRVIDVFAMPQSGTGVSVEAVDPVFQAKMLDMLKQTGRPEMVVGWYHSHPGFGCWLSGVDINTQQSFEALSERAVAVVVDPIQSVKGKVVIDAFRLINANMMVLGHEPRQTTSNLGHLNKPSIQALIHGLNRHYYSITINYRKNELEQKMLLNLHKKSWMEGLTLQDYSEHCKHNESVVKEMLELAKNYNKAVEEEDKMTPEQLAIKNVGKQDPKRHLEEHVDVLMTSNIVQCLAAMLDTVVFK
In short: as §1

Measured: log2 ratio of Biotin-Ahx-Ub-VS probe labelling

Cc1cccc(C(CNC(=O)CCl)N2CCOCC2)c1.Cl (stereo not given)
inactive: USP42 -0.208 | USP46 0.086 | USP47 0.268 | USP48 -0.106 | USP5 -0.22 | USP54 -0.0536 | USP7 -0.244 | USP8 -0.417 | USP9X -0.0494 | UniProt O00487 0.181
